From PubChem BioAssay (NCI)
This is part of a sample that, as a whole, favours compounds with a hit. Of some 83,000 tested, about 20% had one in any assay.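 Single-dose data. Exposure time 48 hours. Values below 10 considered active.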 Values without a mark were called inactive. The source made the active and inactive calls.

Legend:
Test in all cases: NCI-60 one-dose screen, 48 h (100 = growth as untreated, 0 = no growth, -100 = all killed)
Conditions in all cases: 10 µM unless noted
SR leukemia = system: SR leukemia
RPMI-8226 leukemia = system: RPMI-8226 leukemia
OVCAR-8 ovarian = system: OVCAR-8 ovarian
OVCAR-5 ovarian = system: OVCAR-5 ovarian
OVCAR-4 ovarian = system: OVCAR-4 ovarian
SK-OV-3 ovarian = system: SK-OV-3 ovarian
IGROV1 ovarian = system: IGROV1 ovarian
OVCAR-3 ovarian = system: OVCAR-3 ovarian
HS 578T breast = system: HS 578T breast
NCI/ADR-RES ovarian = system: NCI/ADR-RES ovarian
T-47D breast = system: T-47D breast
BT-549 breast = system: BT-549 breast
MDA-MB-435 melanoma = system: MDA-MB-435 melanoma
SW-620 colon = system: SW-620 colon
MCF7 breast = system: MCF7 breast
HCT-116 colon = system: HCT-116 colon
KM12 colon = system: KM12 colon
HCC-2998 colon = system: HCC-2998 colon

Row | Structure (SMILES) | growth (SR leukemia) | growth (RPMI-8226 leukemia) | growth (OVCAR-8 ovarian) | growth (OVCAR-5 ovarian) | growth (OVCAR-4 ovarian) | growth (SK-OV-3 ovarian) | growth (IGROV1 ovarian) | growth (OVCAR-3 ovarian) | growth (HS 578T breast) [%] | growth (NCI/ADR-RES ovarian) [%] | growth (T-47D breast) | growth (BT-549 breast) | growth (MDA-MB-435 melanoma) | growth (SW-620 colon) | growth (MCF7 breast) | growth (HCT-116 colon) | growth (KM12 colon) | growth (HCC-2998 colon) [%]
1 | COc1ncc2cc1NS(=O)(=O)c1cccc(c1)C(=O)NCC1=CC=C(S1)c1ncnc3c1SC2=C3C | -3.91% (active) | -31.3% (active) | 20.6% | -26.2% (active) | -24.1% (active) | 5.33% (active) | -24.5% (active) | -73.1% (active) | 12.7 | 10.6 | -29% (active) | -52.7% (active) | -28.6% (active) | 3.04% (active) | -12.5% (active) | -31.8% (active) | -62.1% (active) | –
2 | CCN(CC)CCCC(C)Nc1ccc2cc(OC)ccc2n1 (stereo not drawn) | 120% | 97% | 99.8% | 109% | 62% | 113% | 105% | 98.8% | 99.9 | 108 | 103% | 107% | 104% | 94.4% | 84.2% | 102% | 93.2% | 101
3 | Cc1[nH]c(/C=C/C(=O)c2ccc(C(F)(F)F)c(F)c2)c(C)c1C(=O)NCC(C)C | 85.6% | 95.8% | 89.4% | 101% | 101% | 105% | 107% | 112% | 97.9 | 98.9 | 88.2% | 111% | 103% | 102% | 86% | 96.7% | 101% | 98.9
4 | C[N+](C)(C/C=C/c1ccccc1)Cc1ccccc1 | 97.7% | 123% | 107% | 81.2% | 97.4% | 107% | 94.5% | 96.4% | 106 | 99.1 | 94.4% | 96.1% | 101% | 100% | 100% | 95.5% | 95.4% | –
5 | CCOC(=O)CSc1nc2sc3c(c2c(=O)n1-c1ccc([N+](=O)[O-])cc1)CCCCC3 | 76.7% | 91.6% | 58.4% | 72.2% | 31% | 68.3% | 68.7% | 51.8% | 39.7 | 84.3 | 76.7% | 97.2% | 77.3% | 81.3% | 76.2% | 51.3% | 89.7% | –
6 | C/C(=C(\c1ccc(OCCN2CCCCCC2)cc1)c1ccc(OC(=O)Cc2ccccc2)cc1)c1ccc(Cl)cc1 | -44.9% (active) | -40.2% (active) | 9.9% (active) | 67.6% | 36.7% | 60.7% | 64.5% | 19.8% | 23.4 | 56.6 | 10% | 67.5% | 41.6% | -34.7% (active) | 3.78% (active) | 4.58% (active) | 22.1% | –
7 | COc1cc2c(/C=C3\C(=O)Nc4ccccc43)c(C(=O)O)[nH]c2cc1C | 91.3% | 87% | 103% | 59.1% | 95.3% | 129% | -10% (active) | 108% | 137 | 84.1 | 113% | 102% | 105% | 120% | 72% | 96.5% | 99.8% | 103
8 | O=C(Cn1nnc([N+](=O)[O-])n1)c1ccccc1 | 84.3% | 40.6% | 101% | 114% | 91.5% | 99.8% | 96.1% | 100% | 106 | 98.4 | 78.9% | 113% | 85.4% | 91.1% | 80.9% | 60% | 95.9% | 102
9 | COc1ccc(C/C(C)=C(\c2ccc(O)cc2)c2ccc(OCCN3CCCC3)cc2)cc1 | 82.4% | 105% | 103% | 99.1% | 104% | 100% | 103% | 108% | 101 | 104 | 73.3% | 110% | 103% | 104% | 63.3% | 93.8% | 106% | 104
